Consider one compound from the supplement of paper PMC11732987, “Enantioselective OTUD7B fragment discovery through chemoproteomics screening and high-throughput optimisation” (Communications Chemistry, 2025).

The structures appear in SMILES notation. A number with no mark means an inactive call.

Test in all cases: log2 ratio of Biotin-Ahx-Ub-VS probe labelling (fragment/DMSO); higher = less target engagement (more negative = stronger competition), active = hit call of the paper (q ≤ 0.05, log2 ratio ≤ -1)
What all share (details): compound concentration: 200 uM; treatment time: 3 h

The target of one test is USP16 (UniProt Q9Y5T5). An outline of the steps:
(§1)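 Using Biotin-Ahx-Ub-VS at 0.5 µM final for 1 h, DUBs were labelled in HEK293T lysate (495 µg per sample) that had first been treated in triplicate with fragment at 200 µM or vehicle for 3 h. NeutrAvidin enrichment, LysC and trypsin digestion and diaPASEF LC-MS/MS followed. Spectronaut label-free quantities were global-median-normalised. Values are average log2 fragment/vehicle ratios by unpaired t-test, using proteins with ≥2 unique peptides.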

A further test concerns the target T1, USP19 (UniProt O94966).
T1 sequence (whole entry): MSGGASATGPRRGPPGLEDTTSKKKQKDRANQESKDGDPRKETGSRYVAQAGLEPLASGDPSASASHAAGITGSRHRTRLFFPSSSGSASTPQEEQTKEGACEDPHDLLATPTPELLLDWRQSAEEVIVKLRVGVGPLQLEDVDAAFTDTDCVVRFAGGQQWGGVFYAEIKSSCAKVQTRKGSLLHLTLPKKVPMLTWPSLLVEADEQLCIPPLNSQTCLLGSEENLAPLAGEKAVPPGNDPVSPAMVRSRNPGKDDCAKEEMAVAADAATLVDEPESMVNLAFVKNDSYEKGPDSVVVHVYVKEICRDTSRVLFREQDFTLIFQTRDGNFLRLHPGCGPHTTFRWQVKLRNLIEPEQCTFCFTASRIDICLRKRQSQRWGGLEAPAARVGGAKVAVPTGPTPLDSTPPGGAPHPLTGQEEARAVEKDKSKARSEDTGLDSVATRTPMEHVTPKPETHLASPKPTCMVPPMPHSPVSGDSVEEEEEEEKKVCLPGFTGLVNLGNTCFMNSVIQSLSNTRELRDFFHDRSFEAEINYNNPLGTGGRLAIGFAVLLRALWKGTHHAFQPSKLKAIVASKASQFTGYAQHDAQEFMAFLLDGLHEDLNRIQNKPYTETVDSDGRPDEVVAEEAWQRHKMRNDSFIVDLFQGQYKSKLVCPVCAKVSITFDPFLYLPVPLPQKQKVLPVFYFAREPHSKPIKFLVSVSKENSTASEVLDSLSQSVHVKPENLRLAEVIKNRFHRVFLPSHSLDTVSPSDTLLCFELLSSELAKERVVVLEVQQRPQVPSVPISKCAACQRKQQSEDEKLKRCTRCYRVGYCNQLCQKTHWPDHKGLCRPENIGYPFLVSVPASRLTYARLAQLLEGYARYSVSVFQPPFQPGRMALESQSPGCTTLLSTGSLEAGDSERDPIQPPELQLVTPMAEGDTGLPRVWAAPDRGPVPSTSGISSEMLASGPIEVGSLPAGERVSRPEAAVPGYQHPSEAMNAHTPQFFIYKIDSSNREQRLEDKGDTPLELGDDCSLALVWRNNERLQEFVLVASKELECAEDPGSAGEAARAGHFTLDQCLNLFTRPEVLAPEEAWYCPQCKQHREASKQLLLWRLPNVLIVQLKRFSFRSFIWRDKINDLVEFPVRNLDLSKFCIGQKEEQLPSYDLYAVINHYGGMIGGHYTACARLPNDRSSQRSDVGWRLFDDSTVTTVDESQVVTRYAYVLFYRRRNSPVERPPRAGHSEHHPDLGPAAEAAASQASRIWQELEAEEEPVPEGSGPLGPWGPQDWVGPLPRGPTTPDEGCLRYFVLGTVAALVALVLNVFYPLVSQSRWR
An outline of the steps:
as §1

For a further test, the target named is USP24 (UniProt Q9UPU5). Put shortly:
as §1

In another test the target is T2, USP25 (UniProt Q9UHP3).
T2 sequence (whole entry): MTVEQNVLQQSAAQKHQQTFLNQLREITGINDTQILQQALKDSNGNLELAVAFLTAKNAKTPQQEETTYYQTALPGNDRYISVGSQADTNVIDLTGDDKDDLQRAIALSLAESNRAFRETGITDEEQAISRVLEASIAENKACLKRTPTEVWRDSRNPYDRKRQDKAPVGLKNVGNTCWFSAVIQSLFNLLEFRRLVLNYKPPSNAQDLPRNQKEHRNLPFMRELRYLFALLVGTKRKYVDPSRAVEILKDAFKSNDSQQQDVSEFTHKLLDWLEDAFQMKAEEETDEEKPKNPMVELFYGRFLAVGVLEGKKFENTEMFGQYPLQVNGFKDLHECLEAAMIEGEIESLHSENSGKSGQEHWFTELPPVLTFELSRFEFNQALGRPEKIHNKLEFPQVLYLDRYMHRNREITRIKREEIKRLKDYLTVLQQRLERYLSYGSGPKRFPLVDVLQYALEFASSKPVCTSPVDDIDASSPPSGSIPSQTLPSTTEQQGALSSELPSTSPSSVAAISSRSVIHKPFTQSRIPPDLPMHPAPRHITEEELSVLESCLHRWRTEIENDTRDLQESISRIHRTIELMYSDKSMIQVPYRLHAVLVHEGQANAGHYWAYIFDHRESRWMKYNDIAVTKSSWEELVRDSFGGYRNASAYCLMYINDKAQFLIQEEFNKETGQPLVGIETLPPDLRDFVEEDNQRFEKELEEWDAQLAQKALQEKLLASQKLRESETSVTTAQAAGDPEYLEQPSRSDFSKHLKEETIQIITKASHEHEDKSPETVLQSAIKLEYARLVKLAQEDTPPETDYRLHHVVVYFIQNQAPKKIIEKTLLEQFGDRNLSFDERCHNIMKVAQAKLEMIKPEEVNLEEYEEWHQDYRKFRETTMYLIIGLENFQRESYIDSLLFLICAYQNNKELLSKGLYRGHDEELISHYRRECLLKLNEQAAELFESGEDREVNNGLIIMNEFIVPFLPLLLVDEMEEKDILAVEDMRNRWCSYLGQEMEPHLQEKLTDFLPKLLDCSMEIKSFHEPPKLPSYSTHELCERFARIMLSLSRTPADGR
An outline of the steps: as §1

In the next test the target is T3, USP28 (UniProt Q96RU2).
T3 sequence (whole entry): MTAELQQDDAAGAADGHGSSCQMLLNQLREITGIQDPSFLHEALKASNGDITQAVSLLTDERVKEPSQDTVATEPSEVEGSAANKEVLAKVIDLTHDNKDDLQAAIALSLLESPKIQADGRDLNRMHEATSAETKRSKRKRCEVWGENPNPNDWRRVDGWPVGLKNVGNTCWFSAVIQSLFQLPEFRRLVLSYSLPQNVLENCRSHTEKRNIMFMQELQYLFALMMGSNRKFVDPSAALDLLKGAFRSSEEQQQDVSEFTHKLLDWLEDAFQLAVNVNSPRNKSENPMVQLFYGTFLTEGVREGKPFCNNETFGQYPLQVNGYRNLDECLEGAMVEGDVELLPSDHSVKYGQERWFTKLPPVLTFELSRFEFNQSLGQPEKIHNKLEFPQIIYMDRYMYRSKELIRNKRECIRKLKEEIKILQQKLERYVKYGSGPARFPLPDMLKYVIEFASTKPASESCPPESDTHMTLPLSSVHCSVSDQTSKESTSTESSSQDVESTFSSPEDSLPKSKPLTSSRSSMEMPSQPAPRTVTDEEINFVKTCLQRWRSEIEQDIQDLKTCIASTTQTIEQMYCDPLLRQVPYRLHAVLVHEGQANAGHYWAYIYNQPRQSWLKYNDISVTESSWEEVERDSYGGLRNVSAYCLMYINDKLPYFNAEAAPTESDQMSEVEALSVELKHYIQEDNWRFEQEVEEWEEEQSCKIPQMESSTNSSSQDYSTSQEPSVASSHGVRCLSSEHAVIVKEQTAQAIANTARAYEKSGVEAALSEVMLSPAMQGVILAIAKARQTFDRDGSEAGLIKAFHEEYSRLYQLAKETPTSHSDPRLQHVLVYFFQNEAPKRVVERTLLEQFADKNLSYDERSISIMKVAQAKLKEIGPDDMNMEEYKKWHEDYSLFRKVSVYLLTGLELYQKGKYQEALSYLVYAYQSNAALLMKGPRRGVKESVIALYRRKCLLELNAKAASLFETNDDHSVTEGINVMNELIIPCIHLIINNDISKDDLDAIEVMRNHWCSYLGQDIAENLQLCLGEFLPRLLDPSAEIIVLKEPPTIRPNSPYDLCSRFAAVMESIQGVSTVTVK
Put shortly: as §1

Sequence of USP16 (Q9Y5T5 whole entry, looked up, the tested form may be a part): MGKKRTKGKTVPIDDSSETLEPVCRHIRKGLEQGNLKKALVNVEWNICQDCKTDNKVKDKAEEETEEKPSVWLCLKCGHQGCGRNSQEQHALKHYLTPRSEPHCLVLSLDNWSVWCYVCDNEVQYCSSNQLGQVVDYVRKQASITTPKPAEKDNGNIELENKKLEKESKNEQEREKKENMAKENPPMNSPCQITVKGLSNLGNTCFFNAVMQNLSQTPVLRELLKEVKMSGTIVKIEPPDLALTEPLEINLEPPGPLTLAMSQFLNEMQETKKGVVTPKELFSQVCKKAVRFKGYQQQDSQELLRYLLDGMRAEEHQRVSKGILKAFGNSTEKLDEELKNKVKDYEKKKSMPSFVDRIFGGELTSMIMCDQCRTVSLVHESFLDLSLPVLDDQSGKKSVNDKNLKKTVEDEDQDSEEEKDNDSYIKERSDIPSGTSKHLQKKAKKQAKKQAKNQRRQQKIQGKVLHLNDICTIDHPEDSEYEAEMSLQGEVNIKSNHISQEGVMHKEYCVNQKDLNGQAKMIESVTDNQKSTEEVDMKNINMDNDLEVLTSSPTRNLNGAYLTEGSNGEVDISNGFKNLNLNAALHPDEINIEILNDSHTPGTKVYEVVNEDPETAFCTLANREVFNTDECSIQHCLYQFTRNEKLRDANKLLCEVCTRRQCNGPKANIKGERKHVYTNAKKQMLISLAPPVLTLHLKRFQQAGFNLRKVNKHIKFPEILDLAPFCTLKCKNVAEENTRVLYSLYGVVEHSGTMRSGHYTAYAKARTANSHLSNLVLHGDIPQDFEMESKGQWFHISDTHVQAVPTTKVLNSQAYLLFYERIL
Sequence of USP24 (Q9UPU5 whole entry): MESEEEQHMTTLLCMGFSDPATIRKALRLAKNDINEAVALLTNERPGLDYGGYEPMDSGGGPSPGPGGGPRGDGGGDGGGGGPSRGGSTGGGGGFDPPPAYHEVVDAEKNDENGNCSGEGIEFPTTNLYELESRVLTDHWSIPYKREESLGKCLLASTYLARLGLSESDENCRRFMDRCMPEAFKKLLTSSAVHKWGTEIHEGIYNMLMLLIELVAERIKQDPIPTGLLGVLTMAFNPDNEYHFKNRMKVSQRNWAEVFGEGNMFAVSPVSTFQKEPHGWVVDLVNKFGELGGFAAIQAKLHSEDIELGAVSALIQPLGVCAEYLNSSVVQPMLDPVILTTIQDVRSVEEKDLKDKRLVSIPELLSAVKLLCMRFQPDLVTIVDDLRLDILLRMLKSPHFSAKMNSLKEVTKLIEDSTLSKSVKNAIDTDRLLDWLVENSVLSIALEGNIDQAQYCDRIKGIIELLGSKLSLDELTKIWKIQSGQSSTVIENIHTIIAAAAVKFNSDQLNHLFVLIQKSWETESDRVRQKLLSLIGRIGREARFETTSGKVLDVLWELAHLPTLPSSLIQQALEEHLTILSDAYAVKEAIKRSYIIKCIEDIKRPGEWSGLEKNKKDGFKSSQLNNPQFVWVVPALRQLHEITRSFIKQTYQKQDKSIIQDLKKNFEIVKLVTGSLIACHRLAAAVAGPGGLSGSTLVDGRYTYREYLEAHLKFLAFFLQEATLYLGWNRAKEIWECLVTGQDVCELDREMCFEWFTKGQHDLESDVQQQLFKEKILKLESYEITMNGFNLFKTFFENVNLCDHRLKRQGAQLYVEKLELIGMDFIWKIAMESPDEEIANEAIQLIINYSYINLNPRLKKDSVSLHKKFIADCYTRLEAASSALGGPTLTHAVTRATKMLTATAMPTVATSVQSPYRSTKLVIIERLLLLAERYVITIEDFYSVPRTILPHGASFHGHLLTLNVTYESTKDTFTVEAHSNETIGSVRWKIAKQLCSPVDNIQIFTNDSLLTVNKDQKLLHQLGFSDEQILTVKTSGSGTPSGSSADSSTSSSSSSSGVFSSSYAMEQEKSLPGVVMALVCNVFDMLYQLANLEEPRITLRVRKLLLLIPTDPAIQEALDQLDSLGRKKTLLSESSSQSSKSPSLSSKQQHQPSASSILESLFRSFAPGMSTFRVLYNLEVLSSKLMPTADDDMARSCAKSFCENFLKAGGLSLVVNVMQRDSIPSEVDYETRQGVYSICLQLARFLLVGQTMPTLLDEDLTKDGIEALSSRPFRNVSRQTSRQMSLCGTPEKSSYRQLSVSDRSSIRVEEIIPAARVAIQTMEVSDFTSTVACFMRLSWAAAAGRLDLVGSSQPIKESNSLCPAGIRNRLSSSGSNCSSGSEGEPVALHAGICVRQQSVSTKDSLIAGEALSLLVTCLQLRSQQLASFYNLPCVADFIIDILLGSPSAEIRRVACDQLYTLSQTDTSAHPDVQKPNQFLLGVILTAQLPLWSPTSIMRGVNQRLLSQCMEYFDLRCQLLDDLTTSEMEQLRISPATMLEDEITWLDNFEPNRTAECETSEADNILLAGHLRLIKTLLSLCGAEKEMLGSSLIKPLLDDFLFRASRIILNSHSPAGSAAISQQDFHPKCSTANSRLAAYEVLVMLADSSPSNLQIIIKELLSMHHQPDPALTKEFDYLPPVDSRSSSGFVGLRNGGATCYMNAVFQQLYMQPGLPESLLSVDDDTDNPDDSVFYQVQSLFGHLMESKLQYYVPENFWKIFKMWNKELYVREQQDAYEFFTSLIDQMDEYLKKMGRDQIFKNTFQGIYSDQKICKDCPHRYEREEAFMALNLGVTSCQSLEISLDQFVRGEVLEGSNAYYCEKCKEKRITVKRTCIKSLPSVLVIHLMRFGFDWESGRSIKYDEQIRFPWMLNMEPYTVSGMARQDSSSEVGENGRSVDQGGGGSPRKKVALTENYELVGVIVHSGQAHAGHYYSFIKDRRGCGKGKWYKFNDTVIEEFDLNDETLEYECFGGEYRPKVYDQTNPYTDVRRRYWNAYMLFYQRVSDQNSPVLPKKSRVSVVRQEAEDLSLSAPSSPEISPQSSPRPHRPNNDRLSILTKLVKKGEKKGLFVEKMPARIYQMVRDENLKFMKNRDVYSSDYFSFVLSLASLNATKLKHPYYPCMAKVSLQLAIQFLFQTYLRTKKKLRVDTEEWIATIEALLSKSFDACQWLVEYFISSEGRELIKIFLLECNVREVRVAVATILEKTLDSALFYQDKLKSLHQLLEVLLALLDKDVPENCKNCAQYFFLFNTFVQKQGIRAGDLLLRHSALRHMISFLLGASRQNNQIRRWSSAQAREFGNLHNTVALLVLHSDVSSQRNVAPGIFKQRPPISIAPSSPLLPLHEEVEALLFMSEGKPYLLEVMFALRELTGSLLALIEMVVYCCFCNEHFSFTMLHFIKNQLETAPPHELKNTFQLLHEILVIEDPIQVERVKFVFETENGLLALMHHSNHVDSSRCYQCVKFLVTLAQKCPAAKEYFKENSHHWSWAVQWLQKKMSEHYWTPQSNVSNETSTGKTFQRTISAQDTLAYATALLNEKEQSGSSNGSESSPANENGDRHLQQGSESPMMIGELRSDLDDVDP

For `O=C(CCl)N[C@H]1CC[C@@H](CO)CC1`, the “log2 ratio of Biotin-Ahx-Ub-VS probe labelling” value in the test with USP16 was -0.292; with USP19, -0.828; with USP24 it was -1.05 (active); in the test with USP25, -0.739; with USP28 it was -1.09 (active).
